# Assay outcomes: PubChem, The Scripps Research Institute Molecular Screening Center
# An excerpt weighted towards active compounds, which were near 4.1% of everything screened.
# hgDAF12 agonist: H. glycines DAF-12 receptor agonists, primary screen, cell-based, luminescence, HEK293, GAL4 fusion, UAS-luciferase; Nuclear hormone receptor DAF-12 (Heterodera glycines), GAL4 fusion; HEK293 GAL4-hgDAF12 UAS-luciferase reporter, agonist luminescence; normalized to butyrate control; activation, % at 6.8 µM; actives 1.8% (n = 370,000); AID 687014, 2013;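 active = activation above a cutoff set at the mean of all screened compounds plus 3 SD, cut at about 10% in these data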;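 note: 0% = DMSO wells and 100% = sodium butyrate wells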
# DAX1 inh-1: DAX1 (NR0B1) inhibitors on StAR promoter, primary screen, cell-based, luminescence, SF-1 (NR5A1), full-length DAX-1 | HEK293T StAR-luciferase reporter, SF-1/DAX-1 repression relief | inhibition, % at 6.8 µM | actives 1.1% (n = 370,000) | AID 652010, 2013;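 active = inhibition above the mean over all tested compounds plus 3 SD, cut at about 3.6% in these data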;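 note: 0% = DAX-1 cells with DMSO and 100% = cells lacking DAX-1 with DMSO; higher inhibition means more luminescence from relief of DAX-1 repression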
# ssDAF-12 act: S. stercoralis DAF-12 nuclear receptor activators, primary screen, cell-based, luminescence, HEK293, GRIP1 co-expression, lit1-tk-luc; activation, % at 6.8 µM; HEK293 ssDAF-12/GRIP1 lit1-tk-luc reporter; % of 3 µM dafachronic acid response; AID 652126, 2013; actives 1% (n = 370,000);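 active = activation above the mean over all tested compounds plus 3 SD, cut at about 0.9% in these data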;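 note: 0% = DMSO-only wells and 100% = 3 µM delta7-dafachronic acid wells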
# hcDAF-12 act: H. contortus DAF-12 nuclear receptor activators, primary screen, cell-based, luminescence, HEK293, lit1-tk-luc reporter; actives 1.4% (n = 370,000); HEK293 hcDAF-12 lit1-tk-luc reporter; 0% DMSO, 100% Δ7-dafachronic acid; activation, % at 6.8 µM;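 active = activation above the mean of all tested compounds plus 3 SD, cut at about 5.5% in these data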;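 note: 100% = response to 3 µM Δ7-dafachronic acid high control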
# DAX1 inh-2: DAX1 (NR0B1) inhibitors, primary screen, cell-based, HEK293, Gal4-DAX1, luciferase luminescence | HEK293 Gal4-DAX1 luciferase reporter | inhibition, % at 6.75 µM | actives 0.99% (n = 340,000);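 active = inhibition above the mean over all tested compounds plus 3 SD, cut at about 4.2% in these data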;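 note: 0% = DAX1-transfected cells with DMSO and 100% = empty-vector control cells with DMSO; inhibition shows as a rise in luminescence from relieved DAX1 repression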
# Target sequence (P51843 207-470 limits assumed): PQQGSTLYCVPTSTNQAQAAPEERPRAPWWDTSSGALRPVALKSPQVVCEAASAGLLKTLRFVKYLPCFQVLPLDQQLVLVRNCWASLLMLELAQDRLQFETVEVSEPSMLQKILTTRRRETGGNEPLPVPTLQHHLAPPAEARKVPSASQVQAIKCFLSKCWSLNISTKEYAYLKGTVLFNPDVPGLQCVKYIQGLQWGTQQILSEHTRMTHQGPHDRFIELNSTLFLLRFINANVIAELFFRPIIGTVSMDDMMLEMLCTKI
# LXR ag: LXR agonists, Gal4 luciferase reporter, confirmation, counter-screen for hcDAF-12 agonist project, cell-based, luminescence, HEK293, H. contortus campaign | HEK293 Gal4-LXR tk-luc reporter, 24 h; normalized: DMSO 0%, positive control 100% | shares compounds with hcDAF-12 act | 3,400 tested, under 10 active | activation, % at 6.8 µM;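 active = mean percent activation of the reporter above a cutoff set as the average over tested compounds plus their standard deviation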
# hcDAF12 ag: H. contortus DAF-12 receptor agonists, confirmation, cell-based, luminescence, HEK293, lit1-tk-luc, triplicate | AID 743032, 2013 | actives 61% (n = 3,400) | activation, % at 6.8 µM | HEK293 hcDAF-12 lit1-tk-luc reporter; % of Δ7-dafachronic acid response | shares compounds with hcDAF-12 act;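 active = mean activation across triplicate tests above the threshold derived from the earlier primary screen, cut at about 5.5% in these data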;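 note: 0% = DMSO only wells and 100% = 3 µM Δ7-dafachronic acid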
# * = called active by the depositor; x = no result given.
SMILES,hgDAF12 agonist,DAX1 inh-1,ssDAF-12 act,hcDAF-12 act,DAX1 inh-2,LXR ag,hcDAF12 ag
COc1ccc(/C=[N+](\[O-])C2N(c3ccccc3)C(=S)SC2(C)C)cc1OC (centres undefined),2.9,0.1,-1.1,9.3*,1.6,-0.2,0.3
CCc1ccccc1NC(=O)C/C(C)=N/NC(=O)COc1ccccc1C,1.0,0.0,-0.6,0.3,-0.4,x,x
Cc1cccc(N2CCN(C(=O)CN3C(=O)NC(C)(C)C3=O)CC2)c1C,0.2,-0.3,-1.0,-1.0,0.7,x,x
Cc1ccc(-c2nc3cc(Cl)ccc3o2)cc1,8.4,2.9,0.9*,8.2*,3.8,1.9,16.1*
CCc1ccc(N2Cc3ccccc3C2)cc1,29.0*,2.8,0.7,6.9*,2.9,1.0,7.7*
C=CCn1c(Cc2cccs2)nnc1SCC(=O)Nc1ccc2c(c1)OCO2,-2.1,-0.5,-2.0,-3.0,x,x,x
O=C(O)c1ccc2c(=O)n3c(nc2c1)/C(=C/c1ccc(C(F)(F)F)cc1)CC3,0.6,0.1,-1.3,7.0*,-1.2,-0.4,1.2
COc1ccccc1C(=O)NNC(=O)c1ccc(O)cc1,7.2,2.1,-0.2,4.5,1.9,x,x
C/C(=N\Nc1nc(-c2ccccc2)cs1)c1cccs1,-2.4,-1.5,-0.2,1.7,0.1,x,x
CCCCNC(=O)C[C@H]1C[C@@]2(C(=O)OC)C(=C[C@H](C(C)(C)C)O[C@@H]2C)N(Cc2ccco2)C1=O,-0.7,-0.4,-1.9,-1.0,x,x,x
CCOC(=O)[C@@]12CCCC3=C1N(CCC3)C(=O)[C@H]2CC(=O)NCCc1ccccc1OC,-3.1,-0.1,-1.2,-1.7,x,x,x
COc1ccccc1N1CCN(/N=C/c2cc(OC)c(O)c(OC)c2)CC1,2.6,0.0,-0.9,-2.0,2.4,x,x
C/C(=N\Nc1nc2ccccc2s1)c1cccs1,12.3*,3.4,1.4*,18.1*,1.0,1.9,23.0*
COc1ccccc1C(=O)NNC(=S)Nc1ccccc1,6.6,1.3,-0.1,10.7*,3.2,0.1,9.0*
N#Cc1ccc(NCCCN2CCC(C(O)(c3ccccc3)c3ccccc3)CC2)cc1,2.0,1.0,-0.9,-3.1,x,x,x
Cn1c(=O)c(-c2cccc(Cl)c2)c(O)c2ccccc21,-1.6,0.5,-0.7,-0.7,3.4,x,x
CCOC(=O)N1CCN(C(=O)C[C@H]2C[C@@]3(C(=O)OC)C(=C[C@H](C(C)(C)C)O[C@@H]3C)N(Cc3ccc4c(c3)OCO4)C2=O)CC1,-1.5,-0.5,-1.1,-0.8,x,x,x
COc1ccc(NC(=O)N(C)C[C@@H]2Oc3c(NC(=O)Nc4c(C)noc4C)cccc3C(=O)N([C@@H](C)CO)C[C@@H]2C)cc1,1.7,-0.4,-0.5,-0.5,0.3,x,x
Cc1c(/C=N\NC(=O)c2c[nH]c3ccccc23)cnn1C,1.4,0.8,1.7*,9.4*,-0.4,0.2,2.0
COc1cc2ccc(-c3ccc4ccccc4n3)cc2cc1OC,5.8,1.0,-0.7,0.7,1.6,x,x
O=C(Nc1ccc(F)cc1)OCCN1CCCC12CCC(c1ccccc1)CC2 (centres undefined),-0.7,x,-1.6,-1.3,x,x,x
CC1=C/C(=N\NC(=S)NCCc2ccccc2)CC(C)(C)C1,5.4,1.6,-1.1,4.8,1.4,x,x
Cc1ccc(-c2nc(-c3ccccc3)no2)cc1,12.7*,3.9*,0.2,6.8*,2.3,1.4,8.5*
Cc1cc(C)c(S(=O)(=O)/N=C2\C=C(NS(=O)(=O)c3ccccc3)C(=O)c3ccccc32)c(C)c1,0.4,0.4,0.9*,8.0*,-0.8,-0.2,1.1
C/C(=C\C(=S)Nc1ccccc1)Nc1ccc2ccccc2c1,3.0,0.5,0.1,6.9*,-0.7,0.5,5.3
SMILES,hgDAF12 agonist,DAX1 inh-1,ssDAF-12 act,hcDAF-12 act,DAX1 inh-2,LXR ag,hcDAF12 ag
CC(C)(C)c1ccc(-c2nnc(SCC(=O)Nc3ccc(S(=O)(=O)Nc4nccs4)cc3)n2Cc2ccco2)cc1,-2.1,-0.7,-0.6,-1.0,x,x,x
Cc1nn(C(=O)c2cc3sccc3[nH]2)c(C)c1C,10.5*,2.3,0.5,8.1*,2.7,0.6,11.1*
O=C(Nc1ccc2c(c1)Cc1ccccc1-2)NC1CCCCN(Cc2ccc(Cl)cc2)C1=O (centres undefined),7.3,0.0,0.4,0.5,x,x,x
CC(=O)O[C@@H]1CCC[C@@]2(C(=O)N(Cc3ccccc3)c3ccc(-c4c(C)noc4C)cc32)[C@H]1NC(=O)CCc1ccccc1,-3.3,-1.4,-1.1,-2.2,x,x,x
CCOC(=O)N/C(N)=N/c1nc2ccccc2s1,10.6*,4.2*,0.2,7.0*,0.4,1.3,5.2
c1ccc2c(c1)oc1c(Nc3ccc4c(c3)OCCO4)ncnc12,12.2*,3.6,0.6,9.1*,-0.1,1.4,6.4*
CNS(=O)(=O)c1ccc(NC(=O)c2csc(C)c2)cc1,-0.1,-1.2,-0.4,-1.6,0.7,x,x
Cc1ccc(NC(=O)COC(=O)/C=C/c2cccc(Cl)c2)cc1S(=O)(=O)N1CCOCC1,0.4,0.2,-0.1,8.7*,0.5,-0.3,-0.1
CC(=O)c1ccc(OCc2cc(C(=O)N(C)Cc3ccon3)no2)cc1,-0.9,0.0,-0.7,-0.5,0.1,x,x
COc1ccc(-c2cc(-c3ccccc3)no2)cc1,11.4*,4.0*,0.9*,10.6*,-0.5,2.0,10.8*
CC(=NNc1nc2ccccc2s1)c1ncccn1,12.4*,-1.5,-0.1,11.2*,-3.9,0.1,0.9
CC(C)(C)NC(=O)CSc1nc(-c2ccc(F)cc2)cs1,11.7*,2.8,-0.8,7.2*,2.8,1.0,5.1
Cc1cnc(NC(=O)CSc2nnc(-c3ccccc3)o2)s1,6.7,3.3,0.0,8.4*,6.4*,0.7,4.5
CCOc1cc(OCC)cc(C(=O)N2CCC[C@H]2C(=O)N2CCC[C@H]2C(=O)NCc2ccc(F)cc2F)c1,0.0,0.8,-0.8,-1.4,x,x,x
COc1cccc(NC(=O)Nc2cc(C(=O)O)ccc2C)c1,-0.5,0.2,-0.9,-1.5,-0.4,x,x
CCc1ccccc1NC(=O)c1onc(C)c1Cl,1.7,1.2,0.2,9.4*,-0.4,-0.2,2.3
